# Sampled rows, rich in hits. Any-hit rate of the full collection: about 10%.
# BAZ2B block: qHTS Assay for Inhibitors of BAZ2B; AID 504333, 2011; hit rate 4.4% among 360,000; AlphaScreen BAZ2B-H3K14Ac peptide displacement; Potency, µM (highest dose often 114 µM), inactives show at the highest dose activity change, negative = inhibition, actives largely listed as inhibitors; also: % is scaled to controls: 0 for no effect and ±100 for the full control effect; nearly all actives have a fitted effect of over 60% in size
#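 In this displacement format the biotinylated H3(5-23) peptide acetylated at Lys14 serves as ligand at 50 nM, with BAZ2B at 50 nM in PBS pH 7.4 containing 0.01% Tween-20. Donor and acceptor beads are 10 ug/mL final.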
# HP1b binding inh: HTS for Inhibitors of HP1-beta Chromodomain Interactions with Methylated Histone Tails; Chromobox protein homolog 1 (Homo sapiens), P83916; AlphaScreen HP1-beta / biotin-H3K9me3 peptide binding; hit rate 0.56% among 390,000; AID 540317, 2011; Potency, µM (series often up to 114 µM), without a hit: top-dose activity change, negative = inhibition, most hits filed as inhibitors; also: nearly all actives have a fitted effect of over 70% in size
#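 Compound inhibition of the preformed complex between 50 nM HP1-beta and 50 nM biotinylated H3K9me3 peptide was read by AlphaScreen. Buffer was PBS pH 7.4 with 0.01% Tween-20. Incubations ran 30 min at room temperature, with 10 ug/mL donor/acceptor beads.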
# L3MBTL1 inh: qHTS Assay for the Inhibitors of L3MBTL1 | AID 485360, 2010 | Potency, µM (series often up to 57.1 µM), for the others: at the top dose activity, negative = inhibition, most hits filed as inhibitors | AlphaScreen L3MBTL1–H3K9me1 peptide binding | Lethal(3)malignant brain tumor-like protein 1 (Homo sapiens), Q9Y468 | hit rate 0.66% among 230,000; also: % is scaled to controls: 0 for no effect and ±100 for the full control effect; nearly all actives have a fitted effect of over 60% in size
#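 AlphaScreen proximity signal between nickel-chelate acceptor and streptavidin donor beads (final 10 ug/mL) reports binding of 50 nM L3MBTL1 to 75 nM biotin-H3 K9me1 peptide; complex incubated with compounds 30 min at room temperature; cefsulodin titration as control.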
# JMJD2A Tudor: qHTS Assay for Inhibitors of JMJD2A-Tudor Domain. Lysine-specific demethylase 4A (Homo sapiens), O75164. AlphaScreen JMJD2A-Tudor / H3K4me3 peptide binding. Potency, µM (top dose mostly 114 µM), for the others: at the top dose activity change, negative = inhibition, actives largely listed as inhibitors. hit rate 4.4% among 390,000. AID 504339, 2011; also: % is scaled to controls: 0 for no effect and ±100 for the full control effect; nearly all actives have a fitted effect of over 50% in size
# GLS inhibitor: qHTS for Inhibitors of Glutaminase (GLS); AID 624170, 2012; hit rate 0.21% among 410,000; GLS enzymatic activity, qHTS titration; Glutaminase kidney isoform, mitochondrial (Homo sapiens), O94925; Potency, µM (doses to about 45.5 µM), for the others: top-dose activity change, negative = inhibition, actives largely listed as inhibitors; also: % is scaled to controls: 0 for no effect and ±100 for the full control effect
#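 hKGA in 45 mM KH2PO4 (pH 8.2), 0.02% Tween-20 with compound, then 1mM L-Glutamine (stock as added) plus glutamate oxidase/HRP/Amplex red coupling mix. Fluorescence read initially and after 30 min at RT; signal change reflects glutamate formation.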
# G9a inh: qHTS Assay for Inhibitors of Histone Lysine Methyltransferase G9a | Histone-lysine N-methyltransferase EHMT2 (Homo sapiens), Q96KQ7 | G9a H3K9 monomethylation, AlphaScreen, 2 h | Potency, µM (titrated, usually from 102 µM), for the others: at the highest dose activity, negative = inhibition, hits mostly inhibitors | hit rate 8.8% among 350,000; also: % is scaled to controls: 0 for no effect and ±100 for the full control effect; nearly all actives have a fitted effect of over 75% in size
#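 G9a (20 nM) preincubated 15 min RT with compounds, then 500 nM biotinylated H3K9 peptide and 20 uM SAM added; 2 h RT reaction. Monomethyl-H3K9 product detected by AlphaScreen with anti-H3K9me1 antibody, streptavidin donor and anti-rabbit IgG acceptor beads.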
# The depositor's hits bear a star; ? = inconclusive; · = not tested or not shown; ! = not confirmed by another sample; [ ] = another dose, or the depositor's remark. Calls follow the shape of the dose curve; as a rule, active = well fitted curve in the direction sought with a large enough effect; inconclusive = small, poorly fitted or top-dose-only effect, or another doubt; inactive = no such curve, though single readings can be large; an effect the other way counts as inactive or inconclusive. Potency is read from the fitted curve at half-maximal effect.
SMILES,BAZ2B block,HP1b binding inh,L3MBTL1 inh,JMJD2A Tudor,GLS inhibitor,G9a inh
CCC1CO/C(=C(\C(Cl)=C(Cl)Cl)[N+](=O)[O-])N1Cc1ccc(Cl)nc1 (stereo not drawn),79µM*,20%,·,-28%,-2%,?
COc1ccc(-n2c(/C=C/c3ccc(O)c(O)c3)nc3ccccc3c2=O)cc1,?,4%,·,?,-21%,32µM*
Cc1cccc(N(CC(=O)NCCSc2ccc(Cl)cc2)S(=O)(=O)c2ccccc2)c1C,-1%,41%,·,4%,2%,-50%[59 µM]
O=C(N/N=C/c1c(O)n(Cc2ccc(F)cc2)c(=O)[nH]c1=O)c1ccccc1,79µM*,41%,-29%,?,12%,1%
COc1ccc(CCNCc2cccn2C)cc1OC,?,6%,·,-23%,0%,·
COc1ccc(CCNCc2ccncc2)cc1,56µM*,?,·,1.3µM*,-2%,?
O=C(O)c1ccccc1S,3%,·,5%,·,0%,40µM*
COc1cccc(CN2CCNCC2)c1,-6%,37%,16%,-10%,8%,79µM*
CSc1ccc(CN2CCN(Cc3ccccc3Cl)CC2)cc1,18µM*,?,-10%,5µM*,-1%,4.5µM*
O=C1CCC[C@H]2[C@@H]3CCCN4CCC[C@H](CN12)[C@H]34,·,·,·,·,·,38%[59 µM]
Fc1ccc(CNCCc2ccccc2)cc1,·,?,12%,22µM*,7%,?
CCOc1ccccc1CN(CCc1ccc2c(c1)OCO2)Cc1ccc(CC)cc1,40µM*,?,·,5µM*,-16%,?
O=C(O)c1ccc[nH]c1=S,40µM*,38%,-1%,0.89µM*,?,3.5µM*
O=C1NC(=O)C(=Cc2cc(Cl)ccc2OCc2ccc(C(=O)O)cc2)C(=O)N1,3%,11%,·,-12%,2%,32µM*
Cc1ccc2c(c1)=NC(=O)/C(=C/c1c(O)[nH]c(=O)[nH]c1=O)C=2,-12%,31%,·,-16%,-10%,?
CSc1ncc(/C=C2/C(=O)NC(=O)N(C3CCCCC3)C2=O)cn1,?,-20%,0%,?,?,?
COc1cc(/C=C2\C(=O)NC(=O)N(c3ccccc3)C2=O)cc(OC)c1O,?,21%,·,-19%,46%,?
C=CCN1C(=O)NC(=O)/C(=C/C=C/c2ccccc2)C1=O,?,?,·,-21%,-13%,8.9µM*
O=C(O)c1cc(S(=O)(=O)Nc2ccccc2C(=O)O)ccc1O,-12%,56%,-18%,-2%[11.4 µM],-4%,·
O=C(OC1CC2CCC(N2)C1C(=O)O)c1ccccc1 (stereo not drawn),·,16%,3%,89µM*,4%,·
CCOC(=O)/C=C(C)/C=C/CC(C)CCCC(C)C (stereo not drawn),·,·,·,·,1%,2%[12.7 µM]
CCN(CC)c1ccc(CN(C)CCc2ccc(OC)c(OC)c2)cc1,45µM*,?,-4%,10µM*,21%,?
O=C1CC(c2ccc(F)cc2)c2c(c3ccccc3oc2=O)O1 (stereo not drawn),-17%,36%,·,-21%,26%,-23%[59 µM]
COC(=O)c1ccc2ccn(CC(=O)NC(C)C)c2c1,-7%,1%,11%,-21%,0%,?

# Compound activity (PubChem)
